Screening data (PubChem)
SARS 3CLpro inh: SARS-CoV 3CLpro protease inhibition. P0C6X7. recombinant SARS-CoV 3CLpro, quenched FRET peptide cleavage. inhibition, % at 6 µM. 290,000 tested, 0.14% active; in the data active means inhibition above about 12%
Mtb hypoxia inh: reduces hypoxia-regulated biosensor signal in M. tuberculosis | M. tuberculosis hypoxia-regulated fluorescent reporter, fluorescence | fluorescence inhibition, % (concentration not given with the values) | 300,000 tested, 0.1% active; in the data active means fluorescence inhibition mostly above about 23%, no sharp cut-off; inactive means mostly below about 17%
SSB-PriA inh: K. pneumoniae PriA-SSBct interaction inhibition; 430,000 tested, 0.6% active; AID 1272365; AlphaScreen SSBct-PriA binding, biotinylated peptide; inhibition, % at 33 µM; in the data active means inhibition mostly above about 37%, no sharp cut-off; inactive means mostly below about 20%;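 further: plate controls were negative control peptide for no effect and reference peptide for full effect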
CCHF vOTU inh: CCHFV vOTU protease inhibition; Pep-AMC fluorescence; AID 651958; inhibition, % at 11.5 µM; 370,000 tested, 0.55% active; in the data active means inhibition above about 30%; further: 0% = vehicle wells with enzyme and 100% = no enzyme wells
DUSP3 inh: blocks human VHR1 dual specificity phosphatase; AID 1654; P51452; 290,000 tested, 0.52% active; inhibition, % at 13.3 µM; recombinant VHR phosphatase, pNPP absorbance; in the data active means inhibition above about 50%
Target sequence (P51452 whole entry, looked up): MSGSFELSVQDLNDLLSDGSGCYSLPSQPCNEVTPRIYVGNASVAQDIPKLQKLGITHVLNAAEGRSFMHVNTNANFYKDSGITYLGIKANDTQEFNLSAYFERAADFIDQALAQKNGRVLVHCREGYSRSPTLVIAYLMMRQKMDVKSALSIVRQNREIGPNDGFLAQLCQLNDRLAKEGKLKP
Starred values were filed as active, the others as inactive; / = no result given; + = active, no number; ! = not confirmed by another sample. The list is not random: actives were taken first. Their share in the collection is about 1.3%.

SMILES | SARS 3CLpro inh | Mtb hypoxia inh | SSB-PriA inh | CCHF vOTU inh | DUSP3 inh
CC1=NN(c2ccc(Cl)cc2)C(=O)C1C(c1ccccc1O)c1c(C)[nH]n(-c2ccc(Cl)cc2)c1=O (stereo not given) | 5.4 | 4.1 | 9.5 | / | 7.4
CC(C)(C)C(=O)NC(Nc1cccc2cccnc12)C(Cl)(Cl)Cl (stereo not given) | 4.7 | 4.2 | 86.8* | 8.7 | -13.5
CCCCOc1ccc(C(=O)Nc2ccc3c(c2)N(CCOC)CCC3)cc1 | / | / | 22.0 | / | /
O=C(COc1cccc2ccc(N3CCCCC3)nc12)Nc1cc(C(F)(F)F)ccc1Cl | / | / | -4.0 | / | /
Cc1cc2cc3c(cc2nc1SCC(=O)N1CCCC1)OCCO3 | 4.0 | 10.4 | -1.9 | 0.0 | 52.9*
COc1ccccc1/C=C/CN1CCC(Oc2ccc(C(=O)N3CCCC3)cc2)CC1 | -5.0 | -3.7 | 12.9 | 9.4 | 52.8*
Nc1c(N(Cc2ccco2)C(=O)COc2ccc(Cl)cc2)c(=O)[nH]c(=O)n1Cc1ccccc1 | / | 7.3 | 0.3 | 16.0 | /
CC(=O)c1ccc(NC(=O)CSc2ccc(-c3ccccn3)nn2)cc1 | / | / | 47.9 | / | /
CSc1cccc(NC(=O)C(=O)NCc2cccs2)c1 | / | / | -12.0 | / | /
O=C(NCCN1CCOCC1)C1CC(=O)N(c2ccc(Cl)cc2)C1 (stereo not given) | -5.1 | 1.0 | -9.9 | -6.6 | 50.0*
OCCOCc1ccc(O)c2ncccc12 | / | / | 139.5* | / | /
CN(C)S(=O)(=O)c1ccc(C(=O)Nc2nnc(-c3ccc4c(c3)CCCC4)o2)cc1 | -0.2 | -3.5 | -8.8 | -1.3 | 15.1
O=C(CSc1nc2ccccc2nc1N1CCOCC1)N1CCN(c2ccccc2)CC1 | 6.5 | 17.1* | -16.5 | 5.1 | 9.5
O=C(C1CCCN1S(=O)(=O)c1cccc2cccnc12)N1CCc2ccccc21 (stereo not given) | 3.0 | / | -10.1 | -6.9 | 14.8
CC(C)C(=O)Nc1cccc(N2CCCC2=O)c1 | / | / | -9.0 | / | /
COc1ccc(Br)cc1CNC(=O)Cn1nc(C)n2cccc2c1=O | 2.4 | -6.1 | -13.2 | 7.3 | 56.3*
CN(C)c1ccc(N=Nc2ccccc2C(=O)OCC(=O)N2CCCC2)cc1 | 3.1 | 0.0 | 52.9* | 12.4 | 14.7
CCc1cccc(CC)c1N(COC)C(=O)Cn1c(CO)nc2ccccc21 | 0.8 | 9.6 | 0.4 | 3.4 | 4.3
CN(C)c1ccnc(C(=O)O)c1 | 1.7 | 2.8 | -19.0 | -4.6 | 18.4
N#Cc1nc(COc2ccc(-c3ccccc3)cc2)oc1N1CCCC1 | / | / | 53.8* | / | /
C=CCN=c1scc(-c2ccc(C)cc2)n1/N=C/c1ccccn1 | / | / | + | / | /
CC1=NCCN1S(=O)(=O)c1cc([N+](=O)[O-])ccc1Cl | 3.4 | 7.7 | 35.0*! | -2.9 | 1.4
O=C(CSc1ccc(-c2ccccn2)nn1)Nc1nccs1 | 3.8 | 16.7 | -13.0 | 12.1 | 11.1
O=C(CSc1nnc(-c2ccccn2)n1Cc1ccco1)c1ccc(Cl)cc1 | 5.2 | 17.7 | 89.9* | 3.9 | 11.3
c1ccc(-c2csc3nnc(SCc4ccc5c(c4)OCCO5)n23)cc1 | -1.9 | / | 39.9*! | 6.5 | 38.9
SMILES | SARS 3CLpro inh | Mtb hypoxia inh | SSB-PriA inh | CCHF vOTU inh | DUSP3 inh
CCN(CC)c1ccc(NC(=O)Cn2c(C(C)NC(=O)c3ccccc3)nc3ccccc32)cc1 (stereo not given) | -3.4 | / | 0.3 | -11.9 | 55.4*
O=C(C1CCN(S(=O)(=O)c2cccc3cccnc23)CC1)N1CCc2ccccc21 | 0.9 | / | -2.4 | 3.0 | 54.9*
O=C(Nc1nc2ccc3ccccc3c2s1)c1ccc(S(=O)(=O)N2CCc3ccccc3C2)cc1 | / | / | -1.0 | / | /
CCN(CC)c1ccc(/C=C2\C(=O)NC(=S)N(C)C2=O)o1 | 1.0 | 58.4* | -12.5 | 14.8 | -11.3
O=S(=O)(c1ccc(OC(F)(F)F)cc1)N1CCC[C@H](Cc2nc(C3CC3)no2)C1 | / | / | 0.0 | / | /
C/C(=N\NC(=O)CN1CCCCC1)c1ccccc1O | 1.6 | / | / | -9.7 | 53.0*
CCCCCCn1c(C(C)NC(=O)c2ccco2)nc2ccccc21 (stereo not given) | 2.5 | / | -6.5 | 6.6 | 54.3*
COc1ccc(OC)c(Nc2nc(CC(=O)NCCC3=CCCCC3)cs2)c1 | / | / | 22.0* | / | /
CN1CCCC(C(=O)c2ccccc2)C1 (stereo not given) | 0.8 | 3.6 | -12.6 | 7.4 | 4.9
O=C(Nc1ccc(OC(F)(F)F)cc1)Nc1c[nH]c2ccccc12 | / | / | 17.0 | / | /
Cc1ccc(C)c2nc(SCC(=O)NCc3cccs3)c(C#N)cc12 | -0.9 | 2.1 | -10.9 | 9.3 | 52.7*
Cc1cc(NC(=O)c2ccc3ccccc3c2)n(-c2nc3c(cnn3-c3cccc(C)c3C)c(=O)[nH]2)n1 | / | / | -13.0 | / | /
Cc1cc(C)n2nc(C(=O)NCc3cccnc3-c3cccs3)nc2n1 | / | / | -21.0 | / | /
c1ccc(CSc2ccc(-c3ccccn3)nn2)nc1 | -5.1 | 10.8 | 88.8* | -9.2 | 1.7
COc1ccc(C2=NN(C(=O)CSC3=NN4CCCC(=O)N=C4S3)C(c3cccc(OC)c3OC)C2)cc1 (stereo not given) | 2.4 | 7.9 | -1.3 | 8.7 | 6.0
CCCCCCC1C(C#N)=C(N)OC2=C1C(=O)CC(C)(C)C2 (stereo not given) | 4.3 | -4.9 | -14.7 | 3.9 | 17.8
